Results as given in PMC7862700, “An all-to-all approach to the identification of sequence-specific readers for epigenetic DNA modifications on cytosine”.

What was measured:
Assay in all cases: DAPPL (digital affinity profiling via proximity ligation, sequencing); 10 mM Tris-HCl pH 7.5, 50 mM NaCl, 1 mM DTT, 4% glycerol, room temperature, 30 min; GST-TFs on glutathione beads, 16-mer random dsDNA library, 0.1% formaldehyde crosslink after washing; high values mean tight binding
[1] = biological target: T1, FEV (Homo sapiens, UniProt Q99581 1-238); details: protein: recombinant; tags: N-terminal GST; dsDNA, one strand shown
T1 sequence: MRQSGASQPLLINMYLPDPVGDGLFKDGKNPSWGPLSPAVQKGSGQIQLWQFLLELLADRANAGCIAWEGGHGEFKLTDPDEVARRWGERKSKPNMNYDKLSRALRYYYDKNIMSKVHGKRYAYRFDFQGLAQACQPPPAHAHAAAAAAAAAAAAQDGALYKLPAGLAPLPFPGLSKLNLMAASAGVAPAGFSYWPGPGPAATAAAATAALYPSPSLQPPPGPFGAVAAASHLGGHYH
Procedure, shortened: (§1)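 Binding signal is each hexamer's read frequency for a factor divided by its frequency in the tag-only sample. The factors were GST-fused human transcription factors from yeast, captured on glutathione beads, DNA-barcoded and pooled with that sample. Pools were incubated with 200 nmole of a random double-stranded 16-mer DNA library in Tris/NaCl/DTT/glycerol buffer at room temperature for 30 min, then washed, crosslinked with 0.1% formaldehyde, proximity-ligated with BsaI/T4 ligase (1 h, 37 °C), PCR-amplified and sequenced on an Illumina NextSeq500.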

[2] = biological target: ETV5 (Homo sapiens, UniProt P41161 1-510); details: protein: recombinant; tags: N-terminal GST; dsDNA, one strand shown
Procedure, shortened: as §1

[3] = biological target: HSF1 (Homo sapiens, UniProt Q00613 1-529); details: protein: recombinant; tags: N-terminal GST; chain copies: 3; dsDNA, one strand shown
Procedure, shortened: as §1

[4] = biological target: T2, SPIC (Homo sapiens, UniProt Q8N5J4 1-248); details: protein: recombinant; tags: N-terminal GST; dsDNA, one strand shown
T2 sequence: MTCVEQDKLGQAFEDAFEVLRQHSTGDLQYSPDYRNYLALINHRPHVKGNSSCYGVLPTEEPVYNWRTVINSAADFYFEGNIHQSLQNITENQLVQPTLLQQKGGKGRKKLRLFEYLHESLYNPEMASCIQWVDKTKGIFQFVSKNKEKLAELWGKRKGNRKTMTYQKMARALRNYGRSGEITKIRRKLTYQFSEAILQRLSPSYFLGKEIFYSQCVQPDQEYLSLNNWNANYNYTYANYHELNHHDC
Procedure, shortened: as §1

[5] = biological target: ELF4 (Homo sapiens, UniProt Q99607 1-663); details: protein: recombinant; tags: N-terminal GST; dsDNA, one strand shown
Procedure, shortened: as §1

[6] = biological target: T3, ELK4 (Homo sapiens, UniProt P28324-2 1-405); details: protein: recombinant; tags: N-terminal GST; dsDNA, one strand shown
T3 sequence: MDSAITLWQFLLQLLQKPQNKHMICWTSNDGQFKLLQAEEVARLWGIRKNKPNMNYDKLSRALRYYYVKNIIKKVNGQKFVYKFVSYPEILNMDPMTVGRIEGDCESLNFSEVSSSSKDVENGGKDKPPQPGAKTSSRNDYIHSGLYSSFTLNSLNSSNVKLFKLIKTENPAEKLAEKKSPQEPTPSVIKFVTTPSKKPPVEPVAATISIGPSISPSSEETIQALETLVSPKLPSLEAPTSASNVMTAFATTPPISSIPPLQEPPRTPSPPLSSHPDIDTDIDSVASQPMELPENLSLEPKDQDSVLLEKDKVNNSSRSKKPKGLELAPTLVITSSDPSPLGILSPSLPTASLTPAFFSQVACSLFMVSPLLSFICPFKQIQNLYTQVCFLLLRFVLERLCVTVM
Procedure, shortened: as §1

[7] = biological target: T4, ETV2 (Homo sapiens, UniProt O00321 1-342); details: protein: recombinant; tags: N-terminal GST; dsDNA, one strand shown
T4 sequence: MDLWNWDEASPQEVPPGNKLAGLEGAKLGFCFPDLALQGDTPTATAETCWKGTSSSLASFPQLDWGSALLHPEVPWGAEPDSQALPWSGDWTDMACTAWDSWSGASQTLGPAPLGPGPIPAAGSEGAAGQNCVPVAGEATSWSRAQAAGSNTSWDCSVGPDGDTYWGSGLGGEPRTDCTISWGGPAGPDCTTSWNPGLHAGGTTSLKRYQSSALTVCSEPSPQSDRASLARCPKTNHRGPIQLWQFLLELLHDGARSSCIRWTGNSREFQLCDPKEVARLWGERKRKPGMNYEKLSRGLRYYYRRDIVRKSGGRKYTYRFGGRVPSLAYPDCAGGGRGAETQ
Procedure, shortened: as §1

[8] = biological target: CRX (Homo sapiens, UniProt O43186 1-299); details: protein: recombinant; tags: N-terminal GST; dsDNA, one strand shown
Procedure, shortened: as §1

[9] = biological target: ETV1 (Homo sapiens, UniProt P50549 1-477); details: protein: recombinant; tags: N-terminal GST; dsDNA, one strand shown
Procedure, shortened: as §1

[10] = biological target: T5, ERF (Homo sapiens, UniProt P50548 1-548); details: protein: recombinant; tags: N-terminal GST; dsDNA, one strand shown
T5 sequence: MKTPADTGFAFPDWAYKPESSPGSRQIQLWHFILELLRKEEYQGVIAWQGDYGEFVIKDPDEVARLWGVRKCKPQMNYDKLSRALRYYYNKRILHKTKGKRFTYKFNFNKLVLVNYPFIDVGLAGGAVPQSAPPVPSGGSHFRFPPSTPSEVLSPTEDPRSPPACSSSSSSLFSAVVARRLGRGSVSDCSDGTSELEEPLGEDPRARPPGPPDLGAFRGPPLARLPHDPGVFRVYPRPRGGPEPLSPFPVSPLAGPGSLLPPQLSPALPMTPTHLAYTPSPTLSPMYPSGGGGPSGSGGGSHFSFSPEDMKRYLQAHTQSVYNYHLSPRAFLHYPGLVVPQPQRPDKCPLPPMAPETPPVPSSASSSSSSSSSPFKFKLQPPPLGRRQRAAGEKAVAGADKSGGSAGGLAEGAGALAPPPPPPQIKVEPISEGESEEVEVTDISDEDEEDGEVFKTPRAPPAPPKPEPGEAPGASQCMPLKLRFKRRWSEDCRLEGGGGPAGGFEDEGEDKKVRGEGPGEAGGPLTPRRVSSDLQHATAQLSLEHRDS
Procedure, shortened: as §1

[11] = biological target: T6, ETV3L (Homo sapiens, UniProt Q6ZN32 1-361); details: protein: recombinant; tags: N-terminal GST; dsDNA, one strand shown
T6 sequence: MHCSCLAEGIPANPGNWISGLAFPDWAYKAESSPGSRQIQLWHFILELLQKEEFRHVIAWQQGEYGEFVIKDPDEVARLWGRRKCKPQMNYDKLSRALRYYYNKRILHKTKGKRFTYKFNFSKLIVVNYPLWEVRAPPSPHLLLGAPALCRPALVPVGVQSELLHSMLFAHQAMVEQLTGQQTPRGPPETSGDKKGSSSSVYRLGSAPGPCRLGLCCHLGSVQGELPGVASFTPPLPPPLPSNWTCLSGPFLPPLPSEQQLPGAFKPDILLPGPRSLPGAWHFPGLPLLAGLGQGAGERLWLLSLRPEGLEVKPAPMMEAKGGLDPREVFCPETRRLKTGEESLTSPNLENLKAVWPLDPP
Procedure, shortened: as §1

[12] = biological target: T7, ETS2 (Homo sapiens, UniProt P15036 1-469); details: protein: recombinant; tags: N-terminal GST; dsDNA, one strand shown
T7 sequence: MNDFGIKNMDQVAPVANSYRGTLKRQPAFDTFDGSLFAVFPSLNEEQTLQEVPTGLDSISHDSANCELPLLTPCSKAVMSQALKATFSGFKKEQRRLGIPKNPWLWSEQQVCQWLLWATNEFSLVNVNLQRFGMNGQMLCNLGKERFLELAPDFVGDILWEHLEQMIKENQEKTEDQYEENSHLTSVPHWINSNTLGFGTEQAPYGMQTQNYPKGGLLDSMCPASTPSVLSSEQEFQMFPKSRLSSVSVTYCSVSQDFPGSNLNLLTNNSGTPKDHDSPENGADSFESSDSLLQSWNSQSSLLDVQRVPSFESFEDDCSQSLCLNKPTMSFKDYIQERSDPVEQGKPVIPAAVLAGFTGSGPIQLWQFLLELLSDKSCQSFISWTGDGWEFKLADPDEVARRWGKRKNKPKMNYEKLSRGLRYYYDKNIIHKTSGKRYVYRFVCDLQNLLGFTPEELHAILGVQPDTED
Procedure, shortened: as §1

[13] = biological target: T8, SPDEF (Homo sapiens, UniProt O95238 1-335); details: protein: recombinant; tags: N-terminal GST; dsDNA, one strand shown
T8 sequence: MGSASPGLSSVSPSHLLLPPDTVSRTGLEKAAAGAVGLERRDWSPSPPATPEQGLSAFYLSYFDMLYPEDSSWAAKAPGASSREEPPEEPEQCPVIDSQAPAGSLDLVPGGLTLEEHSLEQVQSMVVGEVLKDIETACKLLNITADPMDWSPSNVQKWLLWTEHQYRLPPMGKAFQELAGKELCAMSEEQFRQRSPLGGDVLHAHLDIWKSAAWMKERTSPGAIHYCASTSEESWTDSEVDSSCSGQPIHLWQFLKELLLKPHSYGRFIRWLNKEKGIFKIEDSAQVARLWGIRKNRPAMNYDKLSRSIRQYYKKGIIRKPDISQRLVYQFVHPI
Procedure, shortened: as §1

[14] = biological target: T9, ETV7 (Homo sapiens, UniProt Q9Y603 1-341); details: protein: recombinant; tags: N-terminal GST; dsDNA, one strand shown
T9 sequence: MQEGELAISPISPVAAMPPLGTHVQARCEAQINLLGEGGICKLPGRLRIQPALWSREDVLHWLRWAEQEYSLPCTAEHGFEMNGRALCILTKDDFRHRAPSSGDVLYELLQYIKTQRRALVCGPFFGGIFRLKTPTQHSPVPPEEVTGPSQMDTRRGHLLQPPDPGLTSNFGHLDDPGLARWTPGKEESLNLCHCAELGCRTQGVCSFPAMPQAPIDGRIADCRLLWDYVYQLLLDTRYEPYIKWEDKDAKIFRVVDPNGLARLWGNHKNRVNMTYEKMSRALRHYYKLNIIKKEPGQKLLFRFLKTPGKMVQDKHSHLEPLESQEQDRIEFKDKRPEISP
Procedure, shortened: as §1

[15] = biological target: T10, ELF5 (Homo sapiens, UniProt Q9UKW6-2 1-255); details: protein: recombinant; tags: N-terminal GST; dsDNA, one strand shown
T10 sequence: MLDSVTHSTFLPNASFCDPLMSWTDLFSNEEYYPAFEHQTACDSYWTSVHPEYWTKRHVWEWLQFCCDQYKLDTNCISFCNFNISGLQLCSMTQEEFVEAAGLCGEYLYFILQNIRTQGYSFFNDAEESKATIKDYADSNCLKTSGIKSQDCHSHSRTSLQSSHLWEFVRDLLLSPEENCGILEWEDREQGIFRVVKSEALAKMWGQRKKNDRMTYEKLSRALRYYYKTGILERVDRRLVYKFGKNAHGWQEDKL
Procedure, shortened: as §1

[16] = biological target: T11, ETV3 (Homo sapiens, UniProt P41162-2 1-143); details: protein: recombinant; tags: N-terminal GST; dsDNA, one strand shown
T11 sequence: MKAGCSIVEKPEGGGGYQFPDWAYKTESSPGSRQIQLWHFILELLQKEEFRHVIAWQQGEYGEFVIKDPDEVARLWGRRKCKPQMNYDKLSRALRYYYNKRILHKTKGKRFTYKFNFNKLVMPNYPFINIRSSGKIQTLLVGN
Procedure, shortened: as §1

[17] = biological target: ETV6 (Homo sapiens, UniProt P41212 1-452); details: protein: recombinant; tags: N-terminal GST; dsDNA, one strand shown
Procedure, shortened: as §1

CRX, sequence (O43186 whole entry): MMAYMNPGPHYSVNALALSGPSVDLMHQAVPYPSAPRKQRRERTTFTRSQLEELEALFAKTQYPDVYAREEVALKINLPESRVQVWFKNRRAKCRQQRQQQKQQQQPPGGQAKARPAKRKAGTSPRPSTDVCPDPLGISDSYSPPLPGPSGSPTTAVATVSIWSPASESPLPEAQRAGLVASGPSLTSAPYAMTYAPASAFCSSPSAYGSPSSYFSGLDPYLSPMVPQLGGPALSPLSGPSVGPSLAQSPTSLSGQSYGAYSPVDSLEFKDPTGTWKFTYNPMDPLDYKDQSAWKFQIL
ETV5, sequence (P41161 whole entry): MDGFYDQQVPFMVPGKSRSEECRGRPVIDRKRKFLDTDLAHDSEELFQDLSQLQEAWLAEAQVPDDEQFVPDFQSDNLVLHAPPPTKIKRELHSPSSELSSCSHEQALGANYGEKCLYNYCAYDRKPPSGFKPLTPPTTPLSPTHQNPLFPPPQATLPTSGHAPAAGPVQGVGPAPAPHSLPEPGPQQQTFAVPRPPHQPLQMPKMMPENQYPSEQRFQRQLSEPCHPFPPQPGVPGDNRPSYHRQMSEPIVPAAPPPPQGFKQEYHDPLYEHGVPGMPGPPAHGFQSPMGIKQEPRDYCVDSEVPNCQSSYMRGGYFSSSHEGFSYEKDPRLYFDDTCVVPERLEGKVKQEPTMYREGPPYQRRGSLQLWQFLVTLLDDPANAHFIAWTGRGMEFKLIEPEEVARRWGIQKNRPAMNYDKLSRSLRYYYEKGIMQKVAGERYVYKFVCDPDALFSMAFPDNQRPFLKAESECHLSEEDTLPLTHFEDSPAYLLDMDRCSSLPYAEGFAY
ETV1, sequence (P50549 whole entry): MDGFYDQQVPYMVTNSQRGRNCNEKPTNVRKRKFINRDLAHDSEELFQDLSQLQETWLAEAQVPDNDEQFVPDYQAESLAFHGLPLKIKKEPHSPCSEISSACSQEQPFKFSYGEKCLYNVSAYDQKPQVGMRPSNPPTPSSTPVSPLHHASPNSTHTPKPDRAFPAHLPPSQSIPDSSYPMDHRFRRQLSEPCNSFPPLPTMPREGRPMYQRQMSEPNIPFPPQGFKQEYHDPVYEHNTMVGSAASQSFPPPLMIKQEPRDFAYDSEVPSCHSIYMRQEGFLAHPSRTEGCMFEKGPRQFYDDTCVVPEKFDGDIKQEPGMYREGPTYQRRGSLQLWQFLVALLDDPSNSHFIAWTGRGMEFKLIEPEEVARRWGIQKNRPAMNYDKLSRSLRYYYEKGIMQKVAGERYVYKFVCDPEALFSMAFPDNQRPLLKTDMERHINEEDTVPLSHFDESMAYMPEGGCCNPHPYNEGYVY
HSF1, sequence (Q00613 whole entry): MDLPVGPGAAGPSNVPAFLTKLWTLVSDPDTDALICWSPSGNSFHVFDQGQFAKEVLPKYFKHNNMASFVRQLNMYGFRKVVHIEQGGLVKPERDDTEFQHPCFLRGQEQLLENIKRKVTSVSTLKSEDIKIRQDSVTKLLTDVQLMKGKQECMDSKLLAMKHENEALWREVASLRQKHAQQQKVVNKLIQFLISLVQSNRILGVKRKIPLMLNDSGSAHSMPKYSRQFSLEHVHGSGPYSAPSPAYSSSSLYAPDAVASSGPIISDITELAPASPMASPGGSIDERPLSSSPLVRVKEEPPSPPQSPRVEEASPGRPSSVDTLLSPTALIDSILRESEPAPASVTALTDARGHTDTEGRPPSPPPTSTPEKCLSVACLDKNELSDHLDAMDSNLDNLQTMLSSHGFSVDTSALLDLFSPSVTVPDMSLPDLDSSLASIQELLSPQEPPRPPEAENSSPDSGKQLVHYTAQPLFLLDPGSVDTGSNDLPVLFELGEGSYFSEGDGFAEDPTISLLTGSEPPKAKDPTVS
ELF4, sequence (Q99607 whole entry): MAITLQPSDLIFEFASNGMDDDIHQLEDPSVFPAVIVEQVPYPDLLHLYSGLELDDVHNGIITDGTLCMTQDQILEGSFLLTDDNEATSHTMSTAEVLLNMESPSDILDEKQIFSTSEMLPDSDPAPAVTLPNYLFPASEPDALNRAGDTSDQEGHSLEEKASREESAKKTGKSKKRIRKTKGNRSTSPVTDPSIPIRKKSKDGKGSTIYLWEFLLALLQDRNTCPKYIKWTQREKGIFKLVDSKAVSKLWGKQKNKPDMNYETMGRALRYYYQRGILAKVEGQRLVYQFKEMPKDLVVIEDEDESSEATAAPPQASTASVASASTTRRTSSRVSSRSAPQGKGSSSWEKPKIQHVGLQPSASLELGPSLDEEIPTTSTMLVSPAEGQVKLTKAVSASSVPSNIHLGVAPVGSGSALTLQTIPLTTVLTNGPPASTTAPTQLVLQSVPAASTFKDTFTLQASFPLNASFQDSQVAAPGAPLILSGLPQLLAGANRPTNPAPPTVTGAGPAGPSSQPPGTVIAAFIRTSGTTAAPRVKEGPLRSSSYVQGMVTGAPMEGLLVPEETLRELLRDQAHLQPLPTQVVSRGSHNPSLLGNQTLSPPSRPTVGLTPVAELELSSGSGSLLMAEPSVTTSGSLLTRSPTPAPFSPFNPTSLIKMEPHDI
ETV6, sequence (P41212 whole entry): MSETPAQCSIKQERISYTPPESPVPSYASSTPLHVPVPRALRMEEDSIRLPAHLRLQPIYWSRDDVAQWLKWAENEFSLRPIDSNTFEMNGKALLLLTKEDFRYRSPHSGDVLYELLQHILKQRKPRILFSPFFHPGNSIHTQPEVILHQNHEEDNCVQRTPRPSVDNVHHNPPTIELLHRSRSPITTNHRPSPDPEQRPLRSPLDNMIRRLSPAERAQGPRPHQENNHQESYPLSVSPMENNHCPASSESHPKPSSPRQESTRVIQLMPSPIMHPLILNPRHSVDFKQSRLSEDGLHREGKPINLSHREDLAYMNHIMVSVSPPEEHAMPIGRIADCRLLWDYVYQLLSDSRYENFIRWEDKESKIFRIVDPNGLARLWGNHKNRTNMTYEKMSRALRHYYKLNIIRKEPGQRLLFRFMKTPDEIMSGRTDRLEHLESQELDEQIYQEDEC

| Sequence | binding signal [1] | binding signal [2] | binding signal [3] | binding signal [4] | binding signal [5] | binding signal [6] | binding signal [7] | binding signal [8] | binding signal [9] | binding signal [10] | binding signal [11] | binding signal [12] | binding signal [13] | binding signal [14] | binding signal [15] | binding signal [16] | binding signal [17] |
| --- | --- | --- | --- | --- | --- | --- | --- | --- | --- | --- | --- | --- | --- | --- | --- | --- | --- |
| ATCATA | 1.07 fold enrichment (6-mer frequency, TF over GST control) | 1.09 fold enrichment (6-mer frequency, TF over GST control) | 1.16 fold enrichment (6-mer frequency, TF over GST control) | 1.04 fold enrichment (6-mer frequency, TF over GST control) | 1.08 fold enrichment (6-mer frequency, TF over GST control) | 1.08 fold enrichment (6-mer frequency, TF over GST control) | 1.16 fold enrichment (6-mer frequency, TF over GST control) | 1.39 fold enrichment (6-mer frequency, TF over GST control) | 1.08 fold enrichment (6-mer frequency, TF over GST control) | 1.12 fold enrichment (6-mer frequency, TF over GST control) | 1.12 fold enrichment (6-mer frequency, TF over GST control) | 1.03 fold enrichment (6-mer frequency, TF over GST control) | 1.03 fold enrichment (6-mer frequency, TF over GST control) | 1.1 fold enrichment (6-mer frequency, TF over GST control) | 1.11 fold enrichment (6-mer frequency, TF over GST control) | 1.09 fold enrichment (6-mer frequency, TF over GST control) | 1.1 fold enrichment (6-mer frequency, TF over GST control) |
| CGAAAT | 1 fold enrichment (6-mer frequency, TF over GST control) | 1 fold enrichment (6-mer frequency, TF over GST control) | 1.4 fold enrichment (6-mer frequency, TF over GST control) | 1.01 fold enrichment (6-mer frequency, TF over GST control) | 1.01 fold enrichment (6-mer frequency, TF over GST control) | 1.18 fold enrichment (6-mer frequency, TF over GST control) | 1.06 fold enrichment (6-mer frequency, TF over GST control) | 1.07 fold enrichment (6-mer frequency, TF over GST control) | 1.02 fold enrichment (6-mer frequency, TF over GST control) | 1.03 fold enrichment (6-mer frequency, TF over GST control) |  |  | 1.04 fold enrichment (6-mer frequency, TF over GST control) | 1.11 fold enrichment (6-mer frequency, TF over GST control) |  | 1.03 fold enrichment (6-mer frequency, TF over GST control) |  |
